LDHA block: LDHA (human) enzyme inhibition; purified LDHA, NADH/diaphorase-resazurin fluorescence; active compounds read low; activity change, % (values are at about 110 or 230 µM); 480,000 compounds, 0.15% hits; P00338; AID 1347041; in the data active = activity change below about -30%; inconclusive = mostly about -25% to -30%
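Remaining NADH was detected by diaphorase (0.133 mg/mL) converting 37 µM resazurin to fluorescent resorufin, read at 0 and 20 minutes. The preceding 5-minute room-temperature reaction used 2 nM LDHA, 0.2 mM sodium pyruvate and 0.06 mM NADH at pH 7.4.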
Nrf2 block: inhibitors of Nrf2 signaling. AID 504444. 360,000 compounds, 2.1% hits. A549 ARE-Fluc reporter, luciferase luminescence, 18-24 h. Potency, µM (doses to about 46 µM), usual class: inhibitors; also: nearly all actives have a fitted effect of over 60% in size
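Quantitative HTS in A549 cells stably bearing an antioxidant response element-firefly luciferase construct. Inhibition of Nrf2-driven transcription was scored by luminescence after 18-24 h of compound exposure at 37 °C.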
ALOX12 inh: ALOX12 (human) lipoxygenase inhibition | 580,000 compounds, 1.1% hits | Potency, µM (top dose mostly 108 µM), actives largely listed as inhibitors | purified 12hLO, xylenol orange hydroperoxide absorbance
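Purified human 12hLO at 150 nM in 25 mM Hepes, 0.01% Triton X-100, pH 7.0, preincubated 15 min at room temperature with compound. Reaction started with 40 uM arachidonic acid, 30 min at room temperature. Hydroperoxide measured by Fe-xylenol orange, 573/405 nm absorbance ratio.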
Nrf2 ARE act: activates Nrf2 signaling | AID 624171 | AREc32 ARE-luciferase reporter (MCF7-derived line), luminescence, 24 h | 410,000 compounds, 0.31% hits | Potency, µM (titrated, usually from 46.1 µM), actives largely listed as activators; also: nearly all actives have a fitted effect of over 65% in size
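AREc32 cells carrying an ARE-driven firefly luciferase, 1000 cells/well in OPTI-MEM with 5% FBS, dosed after overnight attachment and incubated 24 hr at 37 deg C. Steady-Glo luminescence read after 30 min at RT.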
IDH1 R132H inh: inhibitors of human mutant IDH1 R132H; O75874; IDH1-R132H enzyme, NADPH consumption, diaphorase/resazurin fluorescence; Potency, µM (highest dose often 76.6 µM), most hits filed as inhibitors; 390,000 compounds, 0.093% hits; AID 602179; also: nearly all actives have a fitted effect of over 65% in size
Target sequence (O75874 whole entry R132H, stated change not applied): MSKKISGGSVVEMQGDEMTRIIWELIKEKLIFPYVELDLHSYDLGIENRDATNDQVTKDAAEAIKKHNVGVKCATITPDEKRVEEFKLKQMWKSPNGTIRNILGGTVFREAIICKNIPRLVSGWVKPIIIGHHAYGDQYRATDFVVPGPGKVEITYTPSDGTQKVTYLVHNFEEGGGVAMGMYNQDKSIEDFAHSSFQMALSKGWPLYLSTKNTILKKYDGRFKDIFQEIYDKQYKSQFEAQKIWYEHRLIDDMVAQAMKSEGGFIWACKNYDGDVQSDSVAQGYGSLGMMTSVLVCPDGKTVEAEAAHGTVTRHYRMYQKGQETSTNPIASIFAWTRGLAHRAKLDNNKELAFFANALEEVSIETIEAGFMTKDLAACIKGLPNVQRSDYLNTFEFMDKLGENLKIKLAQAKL
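IDH1-R132H (0.5 ug/mL) preincubated 30 min with compound, then NADPH (0.016 mM) and alpha-KG (2 mM) added; 80 min at RT, pH 7.5. Remaining NADPH coupled via diaphorase/resazurin to fluorescence (540/590 nm); concentration-response curves normalized to no-enzyme control.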
A549 viability: kills or reduces viability of A549 cells in Nrf2 counter-screen; A549 ARE-Fluc cells, CellTiter-Fluor viability, 18-24 h; Potency, µM (highest dose often 46 µM), most hits filed as inhibitors; 390,000 compounds, 0.16% hits; AID 504648
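A549 ARE-Fluc cells in 5% FBS OPTI-MEM, 5000 cells/well, rested 2 h then exposed to compounds in concentration-response for 18-24 h at 37 °C. Viability by CellTiter-Fluor fluorescence (Ex 405/Em 525) after 30 min; luciferase luminescence (BugLite, 15 min, RT) read afterwards.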
Hits are given with their value; 0 = inactive; ? = inconclusive; - = not tested or not shown; [ ] = dose if it differs, or a comment. Rows were chosen to be rich in hits. Some 2.7% of all compounds tested hit in one or more screens of this group. Unless noted, calls follow the shape of the dose curve; as a rule, active = well fitted curve in the direction sought with a large enough effect; inconclusive = small, poorly fitted or top-dose-only effect, or another doubt; inactive = no such curve, though single readings can be large; an effect the other way counts as inactive or inconclusive.

SMILES	LDHA block	Nrf2 block	ALOX12 inh	Nrf2 ARE act	IDH1 R132H inh	A549 viability
COc1ccc(C2/C(=C(/O)c3ccc(C)cc3)C(=O)C(=O)N2c2ccccn2)cc1 (stereo not given)	0	0	?	0	0	0
Cc1cc(NC(=O)Nc2ccccc2Cl)no1	0	?	0	0	0	0
CC(C)CCN1CCC2(C1)C(=NC1CCCC1)NC(=O)N2c1cccnc1 (stereo not given)	-	-	0	-	-	-
Cc1ccc(/C=C2/NC(=O)N(Cc3ccccc3)C2=O)o1	0	0	32µM	?	0	0
COc1ccc(CC(=O)Nc2ccc([C@@H](O)[C@H]3COCC(=O)N3Cc3ccc(C(F)(F)F)cc3)cc2)cc1	-	-	0	-	-	-
O=C1CCCc2c1cc(-c1ccccc1)n2-c1ccc(O)cc1	0	0	?	0	0	0
NC(N)=NCc1ccc(CN2CCCC2)cc1	0	-	44.7µM	-	-	-
Cc1nc(N2CCOCC2)c2c(C)c(C(=O)Nc3ccccc3Cl)sc2n1	0	0	0	0	0	0
CC(C)(C)c1ccc(Oc2ccc(N)cn2)cc1	0	18µM	0	0	0	0
COCCCNc1oc(-c2ccc([N+](=O)[O-])cc2)nc1C#N	0	-	0	-	-	-
Cc1noc(C(C)C)c1C(=O)Nc1ccc(OC(F)F)c(Cl)c1	0	-	?	-	-	-
CCSc1nnc(NC(=O)C(CC)(C(F)(F)F)C(F)(F)F)s1	0	14.6µM	0	0	0	?
COCC(=O)n1nc(NCc2ccc(F)cc2)nc1NCc1ccc(F)cc1	0	-	0	-	-	-
COc1ccc(-n2ncc3c(NCCC4=CCCCC4)ncnc32)cc1	0	-	3.5µM	0	0	0
O=C(N[C@@H]1CN(Cc2ccc(F)cc2)C[C@H]1CO)c1ccccc1	-	-	12.6µM	-	-	-
CCOC(=O)c1scc(-c2ccccc2)c1S(=O)(=O)Nc1cccc(CC)c1	0	-	?	-	-	-
Cc1ccc(OCc2nn3c(=O)c4ccccc4nc3s2)cc1	0	-	?	-	-	-
COc1cc(NC(=O)C(C)n2nc(-c3ccccc3)c3c(c2=O)CCCC3)cc(OC)c1 (stereo not given)	-32	-	0	-	-	-
COc1ccc2cc3c(N)nn(C(=O)Cc4c[nH]c5ccccc45)c3nc2c1	0	16.4µM	0	0	0	0
CCOC(=O)c1c(S(=O)(=O)N2CCN(C3CCCCC3)CC2)c(C)n(C)c1C	0	0	0	0	0	0
CCc1nc(N2CCN(C(C)=O)CC2)c2c3c(sc2n1)CC(C(C)(C)C)CC3 (stereo not given)	0	18µM	0	0	?	0
COc1ccc(CN2C(=O)C(n3ccc4ccccc43)c3cc(OC(F)(F)F)ccc32)cc1 (stereo not given)	-	-	39.8µM	-	-	-
O=C(N/N=C/c1ccc([N+](=O)[O-])s1)c1ccccc1	-63	23µM	0	0	0	?
O=C(N(Cc1ccc2cc[nH]c2c1)C1CC1)C12CC3CC(CC(C3)C1)C2	0	-	?	-	-	-
O=C(O)/C=C/c1cccc2c1OCCO2	0	0	0	0	0	0
SMILES	LDHA block	Nrf2 block	ALOX12 inh	Nrf2 ARE act	IDH1 R132H inh	A549 viability
COC(=O)C1=C(c2ccccc2)c2ccccc2S(=O)(=O)N1CC(=O)Nc1ccc(F)cc1F	0	-	0	-	-	-
COC(=O)Cn1c(CN2CCN(c3ccc(F)cc3)CC2)nc2c1c(=O)n(C)c(=O)n2C	0	18µM	-	0	0	0
COc1ccc(-n2ncc(C(=O)NCc3ccccc3)c2C2CCN(C(=O)OC(C)(C)C)CC2)cc1	0	0	0	0	0	0
CCCC(NC(=S)NCC1CCCO1)C12CC3CC(CC(C3)C1)C2 (stereo not given)	0	15µM	40µM	0	0	0
COc1ccc(-c2csc(Nc3cccc4ccccc34)n2)cc1	0	-	0	-	-	-
O=C(COCc1nc2ccccc2c(=O)[nH]1)Nc1nc(-c2ccc3c(c2)CCCC3)cs1	0	-	0	-	-	-
CC(=O)Nc1ccc(Nc2ccc(S(=O)(=O)C(F)(F)F)cc2[N+](=O)[O-])cc1	0	0	0	0	0	0
N#CC1=C(N)NC(SCc2ccc(Br)cc2)=C(C#N)C12CCCCC2	0	?	?	0	0	0
FC(F)(F)c1cc(-c2ccco2)nc(NCc2ccco2)n1	0	0	?	10µM	0	0
CCc1ccc(-c2nc(CSCC(=O)N3CCN(c4ncccn4)CC3)c(C)o2)cc1	0	20.6µM	0	0	0	0
O=C(CCN1C(=O)/C(=C/c2ccc(Cl)cc2)SC1=S)Nc1cccc(C(=O)O)c1	0	0	0	0	0	0
O=C(c1ccc(N2CCN(C(=O)c3ccccc3Br)CC2)cc1)c1cccc(F)c1	0	20.6µM	0	0	0	0
CN(C1CCCCC1)S(=O)(=O)c1ccc(C(=O)Nc2ccc(Cl)c3ncsc23)cc1	0	-	0	-	-	-
COc1ccc(CNC(=O)CCSc2ccc(F)cc2)cc1OC	0	0	0	0	0	0
CC1Cc2cc(-c3csc(NC(=O)Cc4ccccc4)n3)ccc2N1S(C)(=O)=O (stereo not given)	0	14.6µM	0	0	0	0
Fc1ccc(CNC(=S)NCc2ccc(Cl)c(Cl)c2)cc1	0	-	32µM	-	-	-
O=c1c(Cl)c(N2CCN(c3ccccc3)CC2)cnn1-c1nc2ccccc2s1	0	-	0	-	-	-
CC1CCCCN1S(=O)(=O)c1ccc(C(=O)Nc2nnc(-c3ccco3)o2)cc1 (stereo not given)	0	20.6µM	0	0	0	?
N#Cc1nc(-c2ccc(Cl)cc2)oc1N1CCN(CCO)CC1	0	-	0	-	-	-
Cc1ccc(C(=O)N2CCN(c3ccc(F)cc3)CC2)cc1S(=O)(=O)N1CCCCC1	0	11.6µM	0	0	0	0
CCOC(=O)N1C/C(=C\c2ccccc2)C(=O)/C(=C/c2ccccc2)C1	0	0	0	11µM	0	0
Clc1ccc(CN2CC[C@H](c3nc4cc(Cl)ccc4o3)C2)cc1	-	-	22µM	-	-	-
CCCCn1nnc(NC(=O)COc2ccc(C3CCCCC3)cc2)n1	0	-	0	-	-	-
O=C(NC(=S)Nc1ccc(Cl)c(C(=O)O)c1)c1ccc(OCc2ccccc2)cc1	0	0	3.5µM	0	0	0
O=C(CSc1cn(CC(=O)N2CCCC2)c2ccccc12)Nc1cccc(C(F)(F)F)c1	0	-	?	-	-	-
SMILES	LDHA block	Nrf2 block	ALOX12 inh	Nrf2 ARE act	IDH1 R132H inh	A549 viability
CCOc1cc(C(=O)Nc2cccc(Cl)c2N2CCCC2)cc(OCC)c1OCC	0	-	?	-	-	-
CC(=O)Nc1ccc(-c2csc(Nc3cc(C)ccc3C)n2)cc1	0	-	?	-	-	-
COc1cc(SC)ccc1C(=O)Nc1ccccn1	0	?	0	13µM	0	0
COc1ccc(N2CC(c3nnc(NC(=O)CC(C)(C)C)s3)CC2=O)cc1 (stereo not given)	0	-	0	-	-	-
N#Cc1ccc(OCC(=O)c2ccc3c(c2)OCCO3)cc1	0	-	0	-	-	-
CS(=O)(=O)N1CCN(C(C(=O)O)c2c[nH]c3cc(F)ccc23)CC1 (stereo not given)	0	-	?	-	-	-
